Screen size: about 290,000 compounds; about 11,000 (3.8%) were called active.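 Rule for the calls: active = mean replicate inhibition above about 79%, with every replicate also reaching it (limit read from the data); inconclusive = only one of the two criteria met; inactive = mean below limit and not every replicate reaching it.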 This excerpt belongs to a sample that is enriched for actives.

The target in the assay is FAD-linked sulfhydryl oxidase ALR (Homo sapiens) (UniProt P55789). Briefly: inhibitors of human ALR sulfhydryl oxidase, primary screen, biochemical, H2O2 detection, HRP-luminol luminescence, single point (AID 485317). Conditions: purified ALR, DTT oxidation, stronger effect = higher value, concentration not given here.
Chain of FAD-linked sulfhydryl oxidase ALR (Homo sapiens) (P55789 whole entry, looked up): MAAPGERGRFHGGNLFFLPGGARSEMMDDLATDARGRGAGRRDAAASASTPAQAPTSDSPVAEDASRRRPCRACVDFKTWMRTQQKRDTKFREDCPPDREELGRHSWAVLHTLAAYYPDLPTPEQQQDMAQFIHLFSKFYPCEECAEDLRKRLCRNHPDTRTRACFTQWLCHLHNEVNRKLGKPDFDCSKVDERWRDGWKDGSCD
The term inhibition denotes the relative decrease from the control value, in per cent. With `Cc1ccc(CC2C(=O)N(c3ccc(F)cc3)C(=O)C2C)cc1` (stereo not drawn), the inhibition was 1.22% (inactive).

As to `COc1cc(/C=N/NC(=O)Cc2ccccc2)cc(OC)c1OC`, the inhibition was -4.39% (inactive).

`Cc1[nH]c2ccccc2c1C(=O)C(C)Sc1nnc(C2CC2)o1` (stereo not drawn): the inhibition was -3.37% (inactive).

As to `COc1ccc(Cn2c(=S)[nH]c3cc(C(=O)NCCCN4CCOCC4)ccc3c2=O)cc1`, the inhibition is 7.86% (inactive).

On to `O=C(COC(=O)C1CCCO1)Nc1nc(-c2ccc(F)cc2)cs1` (stereo not drawn), for which the inhibition was -4.39% (inactive).

Regarding `Cc1ccc(N2C(=O)N3[C@@H]4c5ccccc5OC[C@@H]4[C@@H](c4ccccc4)[C@@]3(C)C2=O)cc1`, the inhibition is 3% (inactive).

For `CCc1ccc(NC(=O)CSc2nnc(-c3cnccn3)n2Cc2ccco2)cc1`, the inhibition is 29.4% (inactive).

Consider `COc1cc(OC)cc(-c2sc3ccc(OC)cc3c2-c2ccc3cc[nH]c3c2)c1`, for which the inhibition was 0.621% (inactive).

For the compound `COc1ccc(-n2cc(CNC3CCOCC3)c(-c3cccc(F)c3)n2)cc1`, the inhibition was -7% (inactive).

With `COc1ccc(-c2nc3cnccn3c2NC2CCCCC2)cc1-c1cccc(Cl)c1`, the inhibition is 3.7% (inactive).

In the case of `COCCNC(=S)N/N=C/c1c(C)[nH]c2ccccc12`, the inhibition is 98% (active).

As for `O=c1nc(N/N=C/c2ccco2)cn[nH]1`, the inhibition was -0.901% (inactive).

For `Cc1nn(Cc2ccccc2)c(C)c1C(=O)N1CCN(CC(=O)Nc2ccccc2Cl)CC1`, the inhibition is -4.78% (inactive).

For the compound `CCCNC(=O)CCn1cc(-c2ccc(OC)cc2)nc1CCN`, the inhibition was 10.4% (inactive).

As for `CC/C(C)=N/Nc1nc2sc3c(c2c(=O)[nH]1)CC(C)(C)OC3`, the inhibition was 15.5% (inactive).

As to `Cc1nc2ccccc2c(=O)n1-c1ccc(F)c(NC(=O)c2cccs2)c1`, the inhibition was -7.89% (inactive).

For the compound `CC(=O)NCCNC(=O)c1cc(-c2cccc3ccccc23)nc2ccccc12`, the inhibition was -1.4% (inactive).

As for `CCOC(=O)c1c(NC(=O)C(C)Sc2c[nH]c3ccccc23)sc2c1CCC2` (stereo not drawn), the inhibition is 94.5% (active).

Consider `Cc1cc(=O)[nH]c(SCc2ccc(Cl)cc2)n1`, for which the inhibition is -9.56% (inactive).

With `COc1cccc(OC)c1C(=O)N1CCN(Cc2cccnc2)CC1`, the inhibition was 6.59% (inactive).

With `Cc1cc(/C=C2\SC(=O)N(C)C2=O)c(C)n1-c1cccc(C(=O)O)c1`, the inhibition is 81.6% (active).

With `Cc1cccc(NC(=O)c2sc(-c3ccccc3)nc2-c2ccc([N+](=O)[O-])cc2)c1`, the inhibition was -3.26% (inactive).

Regarding `c1ccc2c(CNn3cnnc3)cccc2c1`, the inhibition was -6.4% (inactive).

Regarding `Cc1ccc(NC(=O)c2cnc(SCC(=O)NCC3CCCO3)n(C)c2=O)cc1` (stereo not drawn), the inhibition was -10.7% (inactive).

On to `C=CCC(NCCCO)c1cccc(OC)c1OC` (stereo not drawn), for which the inhibition was 99.7% (active).

In the case of `COc1ccc(CNC(=O)Cc2ccc(-c3ccccc3)cc2)cc1OC`, the inhibition was -4.45% (inactive).

In the case of `Cc1cccc(C)c1-n1c(C)cc(/C=C2\C(=O)NN(c3ccccc3)C2=O)c1C`, the inhibition was 21.8% (inactive).

As to `CCOC(=O)N1CCN(Cc2nc3c(c(=O)n(C)c(=O)n3C)n2Cc2ccccc2)CC1`, the inhibition is -3.2% (inactive).

Regarding `Cc1cc(=O)[nH]c(SCC(=O)Nc2ccc(Br)cc2)n1`, the inhibition was -7.33% (inactive).

For `COc1ccc2oc(C(=O)OCC(=O)N(CC(C)C)c3c(N)n(Cc4ccccc4)c(=O)[nH]c3=O)c(C)c2c1`, the inhibition was 7.4% (inactive).

Consider `CC1CCN(C(=O)c2ccc(CSc3ccc(Cl)cc3)cc2)CC1`, for which the inhibition is -6.8% (inactive).

Turning to `Cc1cccn2cc(-c3cccc(S(=O)(=O)N4CCCCC4)c3)nc12`, the inhibition is 90.9% (active).

For `Cc1ccccc1N1CC(C(=O)Nc2ccc(S(=O)(=O)N3CCCC3)cc2)CC1=O` (stereo not drawn), the inhibition is -9.58% (inactive).

As for `Cc1ccc(S(=O)(=O)N2CCN(C(=O)CN3C(=O)NC(C)(c4ccc(Cl)cc4)C3=O)CC2)c(C)c1` (stereo not drawn), the inhibition is -8.79% (inactive).

In the case of `O=C(CSc1nc(O)c(Cc2ccccc2)c(=O)[nH]1)Nc1nc2c(s1)CCCC2`, the inhibition was 99.1% (active).

Turning to `O=C(CSc1nc2[nH]ncc2c(=O)[nH]1)Nc1ccc(F)cc1`, the inhibition is -2.71% (inactive).

Turning to `Nc1nc(SCC(=O)Nc2ccc(Cl)c([N+](=O)[O-])c2)n[nH]1`, the inhibition was -3.76% (inactive).

Take `C[C@H]1CN([C@@H](C)CO)C(=O)Cc2cc(NS(C)(=O)=O)ccc2O[C@@H]1CN(C)CC1CC1`: the inhibition is 0.795% (inactive).

`Cc1ccc2c(c1)C(O)(CC(=O)c1cccnc1)C(=O)N2` (stereo not drawn): the inhibition is -0.959% (inactive).

Take `Cc1cc(=O)oc2c(C)c(OC(C)C(=O)NC3CCN(Cc4ccccc4)CC3)ccc12` (stereo not drawn): the inhibition was 2.88% (inactive).

With `CCN(CC)c1ccc2cc(C(N)=O)/c(=N\NC(=O)c3ccncc3)oc2c1`, the inhibition was 8.16% (inactive).

Turning to `COCOc1cc(O)c(C(=O)/C=C/c2ccc(OCOC)c(OCOC)c2)c(OCOC)c1`, the inhibition is 94.9% (active).

On to `COc1ccccc1N=Cc1c(O)c2ccccc2oc1=O`, for which the inhibition was 0.366% (inactive).

Turning to `CCN(CC(=O)NC(C)C)C(=O)c1cc(S(=O)(=O)N2CCCCC2)ccc1N1CCCCC1`, the inhibition was -1.75% (inactive).

Turning to `COc1ccccc1NC(=O)CCN1CCN(c2ccc(Cl)cc2)CC1`, the inhibition was 89.1% (active).

As for `CC[C@@H]1Cc2cc(O)ccc2C2=C1c1ccc(O)cc1C[C@H]2CC`, the inhibition was 97.9% (active).

On to `O=C(c1cc2ccccc2o1)N1CCN(S(=O)(=O)c2ccc(Cl)s2)CC1`, for which the inhibition is -0.962% (inactive).

As to `CCOc1ccc(/C=N/NC(=O)CSc2ccccn2)cc1O`, the inhibition was 98.9% (active).

Turning to `CCC(=O)NC(=S)Nc1ccc(NC(=O)c2ccco2)c(Cl)c1`, the inhibition is -18.1% (inactive).

Take `COc1cc(NC(=O)CSC(=S)N2CCCC2)c(OC)cc1Cl`: the inhibition was -2.05% (inactive).

As to `COCCCNC(=O)CC1C[C@H](C(=O)N2CCCCC2)[C@@]2(CCc3ccccc3)c3[nH]c4ccccc4c3CCN2C1=O` (stereo partly drawn), the inhibition was -3.65% (inactive).

Regarding `CCOC(=O)CSc1ccccn1`, the inhibition is -2.85% (inactive).

As for `CSCCC(NC(=O)COc1ccccc1)C(=O)OCCOc1ccc(F)cc1` (stereo not drawn), the inhibition was -0.0039% (inactive).

Regarding `COc1ccc(-c2cc(-c3ccc(N)cc3)nc(N)c2C#N)cc1OC`, the inhibition was 98.9% (active).

For `N#Cc1c(-c2cccs2)nc(SCC(=O)c2ccc(Br)cc2)[nH]c1=O`, the inhibition was 98.5% (active).

For `O=C(CSCc1ccccc1Cl)NNC(=O)c1ccccc1`, the inhibition is 99.6% (active).

Consider `COc1ccc(S(=O)(=O)/N=C2\C=C(NS(=O)(=O)c3ccccc3)C(=O)c3ccccc32)cc1`, for which the inhibition was 87.5% (active).

Turning to `O=C(NCc1ccccn1)Nc1ccc(Cl)cc1`, the inhibition was -24.3% (inactive).

In the case of `COC(=O)CSc1nc(C)c2ccc(OC)cc2n1`, the inhibition is -12.7% (inactive).

On to `O=C(COC(=O)c1cccc(Cl)c1)NC1CCCCCCC1`, for which the inhibition was -2.57% (inactive).

`C=CCC(Nc1ccccc1)c1cccc(OC)c1OC` (stereo not drawn): the inhibition is 98.9% (active).

For `Cc1ccc(Nc2c(F)c(F)c(F)c(F)c2C(=O)O)c(C)c1`, the inhibition was 98.2% (active).

On to `O=C(CSc1nccn1-c1cccc(F)c1)NC1CCCC1`, for which the inhibition is -4.77% (inactive).

As to `CC(=O)O[C@H]1CC[C@@]2(C)[C@@H](CC[C@@H]3[C@@H]2CC[C@]2(C)[C@@H](C(C)(C)O)C[C@@H]32)C1`, the inhibition is -2.24% (inactive).

For `CCCN(CC(=O)Nc1ccccc1C)C(=O)c1ccc2[nH]c3c(c2c1)CC(C)CC3` (stereo not drawn), the inhibition was -1.42% (inactive).

For the compound `CC1(c2nnc(Cc3ccccc3)o2)CC(c2ccccc2F)=NO1` (stereo not drawn), the inhibition was 1.62% (inactive).

`COc1ccc(CNC2CCCCC2)cc1`: the inhibition was -5.38% (inactive).

`COc1ccccc1N(C)S(=O)(=O)c1ccc(Cl)c(C(=O)Nc2ccncc2)c1`: the inhibition is -13.7% (inactive).

For the compound `Cc1ccc(S(=O)(=O)N2CCCCC2)cc1NC(=O)CCNC(=O)c1ccccc1`, the inhibition is -5.33% (inactive).

Consider `COc1ccc(Cl)cc1CSc1ncn[nH]1`, for which the inhibition is 3.36% (inactive).

Regarding `Cc1ccc(NC(=O)C2CC2)cc1S(=O)(=O)N1CCOCC1`, the inhibition is -0.606% (inactive).

For the compound `CCn1c(Cc2ccc(OC)cc2)nnc1SCC(=O)Nc1ccc(N2CCOCC2)cc1`, the inhibition was 39.5% (inactive).

Take `COc1ccc(Br)cc1/C=N/NC(=O)c1cccc(S(=O)(=O)N2CCOCC2)c1`: the inhibition was -1.11% (inactive).

`C=CCC[C@@H](Cc1ccc(F)cc1)C(=O)OC[C@@H](C)NC(=O)[C@H](CC=C)CC(=O)N(CCO)Cc1ccccc1`: the inhibition was -10.3% (inactive).

Take `COCCN(C(=O)COC(=O)Cc1cccc(OC)c1)c1c(N)n(Cc2ccccc2)c(=O)[nH]c1=O`: the inhibition is 3.3% (inactive).

As to `COc1ccc(S(=O)(=O)N2CCN(c3cnccn3)CC2)cc1`, the inhibition was -0.305% (inactive).

For the compound `COc1cccc(C2=CC(=O)C[C@H](c3ccc(OC)c(OC)c3)C2)c1`, the inhibition is -2.35% (inactive).

As to `CN(c1ccccc1)c1ccc(/C=c2\s/c(=C(/C#N)C(=O)C(C)(C)C)n(Cc3ccco3)c2=O)cc1`, the inhibition was -25.2% (inactive).

For `CCOc1ccc(NC(=O)CN(C)C(=O)Cn2c(=O)cnc3ccccc32)cc1OCC`, the inhibition is -5.33% (inactive).

In the case of `Cc1ccc(S(=O)(=O)Nc2nc(CN3CCOCC3)nc3sc(C)c(C)c23)cc1`, the inhibition was -1.38% (inactive).

On to `CCOC(=O)c1cc(NC(=O)c2cccnc2)ccn1`, for which the inhibition was -12.6% (inactive).

Regarding `CC[n+]1cc(C)ccc1/C=C/c1ccc(N(C)C)cc1`, the inhibition was 99.4% (active).

With `CC(Sc1nn(-c2ccc(Cl)cc2)c(=S)s1)C(=O)NCC1CCCO1` (stereo not drawn), the inhibition is -12.1% (inactive).

Regarding `Cc1cc(=O)[nH]c(N/N=C/c2c(C)nn(-c3ccccc3Cl)c2Cl)n1`, the inhibition was 24.5% (inactive).

For `CN(C)S(=O)(=O)c1ccc(C(=O)NCC2(N3CCOCC3)CCCCC2)cc1`, the inhibition was -19.4% (inactive).

With `Oc1ccc(-c2onc3ccc(Cl)cc23)cc1`, the inhibition is 81% (active).

On to `O=C(C1CCC1)N1CCN(S(=O)(=O)c2ccc([N+](=O)[O-])cc2)CC1`, for which the inhibition was -24.2% (inactive).

In the case of `CCN1C(=O)c2cccc3c(S(=O)(=O)Nc4ccccc4O)ccc1c23`, the inhibition is -28.9% (inactive).

Turning to `COc1ccc(OCC(=O)N2CCN(C(=O)c3cccs3)CC2)cc1`, the inhibition was -3.05% (inactive).

Consider `CCN(CC(=O)Nc1c(F)cccc1F)C(=O)C1CCC1`, for which the inhibition is -1.96% (inactive).

Consider `Cc1ccc(NC(=O)C2CCC(C(C)(C)C)CC2)cc1S(=O)(=O)N1CCOCC1` (stereo not drawn), for which the inhibition is -0.467% (inactive).

Turning to `COc1ccc(C(=O)N/N=C2\CCS(=O)(=O)c3ccc(F)cc32)cc1OC`, the inhibition is -0.529% (inactive).

In the case of `COC(=O)c1ccc(CSc2nncn2N)cc1`, the inhibition is -17.1% (inactive).
